The values that follow come from PubChem BioAssay (NCI).

The panel holds about 83,000 compounds, 20% with a hit somewhere; the sample as a whole holds those more often.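 Note: values are percent growth. 100 is the growth of untreated cells, values between 100 and 0 indicate rising inhibition; between -100 and 0 indicates cell death.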 Values without a mark were called inactive. Calls of active or inactive are those of the source. Rule for the calls: active = growth percent below 10; inactive = the rest.

Test systems include SK-MEL-2 melanoma; EKVX NSCLC; UO-31 renal; TK-10 renal; ACHN renal; CAKI-1 renal; A498 renal; CCRF-CEM leukemia; MOLT-4 leukemia; SR leukemia; RPMI-8226 leukemia; OVCAR-8 ovarian; OVCAR-5 ovarian; OVCAR-4 ovarian; SK-OV-3 ovarian; IGROV1 ovarian; OVCAR-3 ovarian; HS 578T breast; NCI/ADR-RES ovarian; SN12C renal.
Common to all, as to assay: NCI-60 one-dose screen, 48 h (100 = growth as untreated, 0 = no growth, -100 = all killed)
Holding throughout (settings): 10 µM unless noted

As to `COc1ccc(C(=O)/C=C/c2ccc(Cl)cc2)cc1S(=O)(=O)Nc1c(N)nc(SC)[nH]c1=O`, the growth in the assay with SK-MEL-2 melanoma is 95.8%; in the assay with EKVX NSCLC, 85.2%; in the assay on UO-31 renal, 51.6%; in the assay with TK-10 renal, 79.6%; in the assay on ACHN renal it was 82.1%; with CAKI-1 renal it was 68.5%. The growth with A498 renal is 80.9%; in the assay on CCRF-CEM leukemia, 9.03% (active); with MOLT-4 leukemia it was 59.8%; with SR leukemia, 9.2% (active); with RPMI-8226 leukemia, 10%; in the assay on OVCAR-8 ovarian, 10.8%. The growth in the assay with OVCAR-5 ovarian was 86.3%; in the assay on OVCAR-4 ovarian, 66.7%; in the assay on SK-OV-3 ovarian, 97.4%; in the assay with IGROV1 ovarian it was 40.1%; in the assay with OVCAR-3 ovarian, 10.1%; in the assay with HS 578T breast, 81.4%. Besides, the growth in the assay on NCI/ADR-RES ovarian was 97.5%.
On to `CC1(C)C(N)=Nc2cc(OCCCN3Cc4ccccc4C3)c(OCC3CC3)cc21`, for which the growth in the assay on SK-MEL-2 melanoma was 108%; in the assay on EKVX NSCLC, 77.6%; with UO-31 renal, 58.6%; in the assay with TK-10 renal, 81.3%; with ACHN renal it was 96.6%; in the assay on CAKI-1 renal it was 52.5%. The growth with A498 renal is 92%; in the assay with MOLT-4 leukemia it was 36.1%; in the assay with RPMI-8226 leukemia, 44.3%; in the assay on OVCAR-8 ovarian, 76.8%; in the assay on OVCAR-5 ovarian, 83.2%; in the assay on OVCAR-4 ovarian, 91.4%. In addition, the growth in the assay on SK-OV-3 ovarian was 75%; with IGROV1 ovarian, 80.2%; in the assay with OVCAR-3 ovarian, 80.6%; in the assay on HS 578T breast, 71.7%; with NCI/ADR-RES ovarian, 92.9%.
With `C=C(CNCCc1ccc(O)cc1)[C@@H]1CC[C@]2(CO)CC[C@]3(C)[C@H](CC[C@@H]4[C@@]5(C)CCC(=O)C(C)(C)[C@@H]5CC[C@]43C)[C@@H]12`, the growth in the assay on SK-MEL-2 melanoma was 37.5%; with EKVX NSCLC, 80%; in the assay with SN12C renal, 24.5%; in the assay with TK-10 renal, 67.4%; in the assay with ACHN renal, 12.6%; in the assay with CAKI-1 renal it was 58.2%. In addition, the growth in the assay with A498 renal is 84.1%; with CCRF-CEM leukemia, -9.98% (active); in the assay with MOLT-4 leukemia it was 1.2% (active); in the assay on SR leukemia it was -24.9% (active); with OVCAR-8 ovarian it was -70.3% (active); with OVCAR-5 ovarian it was 90%. Further, the growth in the assay on OVCAR-4 ovarian is 58.1%; with SK-OV-3 ovarian, 92.4%; in the assay on IGROV1 ovarian it was 30.9%; in the assay with OVCAR-3 ovarian it was 39.7%; with HS 578T breast, 51.9%; in the assay on NCI/ADR-RES ovarian it was 33%.
For the compound `N=c1c(S(=O)(=O)c2ccccc2)cc2c(=O)n3ccccc3nc2n1CC1CCCO1` (configuration not stated), the growth with SK-MEL-2 melanoma was 112%; with EKVX NSCLC, 107%; in the assay on UO-31 renal, 56.4%; in the assay on TK-10 renal, 114%; in the assay on ACHN renal, 103%; in the assay on CAKI-1 renal, 85.2%. The growth with A498 renal was 84.1%; with CCRF-CEM leukemia it was 109%; in the assay with MOLT-4 leukemia it was 102%; in the assay with SR leukemia it was 106%; in the assay with RPMI-8226 leukemia it was 109%; in the assay on OVCAR-5 ovarian, 89.8%. Moreover, the growth with OVCAR-4 ovarian was 99.9%; in the assay with SK-OV-3 ovarian, 99.3%; in the assay on IGROV1 ovarian it was 102%; with OVCAR-3 ovarian, 108%; in the assay on HS 578T breast it was 104%; in the assay with NCI/ADR-RES ovarian, 98.7%.
As to `[2H]C([2H])([2H])Oc1ccc(F)cc1/C=C/C(=O)/C=C(O)/C=C/c1cc(F)ccc1OC([2H])([2H])[2H]`, the growth was 98.2% in the assay with SK-MEL-2 melanoma; 107% with EKVX NSCLC; 121% with TK-10 renal; 106% with ACHN renal; 93.6% with CAKI-1 renal; 99.4% with A498 renal. The growth was 86.9% in the assay on CCRF-CEM leukemia; 75.1% in the assay with MOLT-4 leukemia; 69.4% with SR leukemia; 90% with RPMI-8226 leukemia; 88.8% in the assay with OVCAR-8 ovarian; 111% in the assay with OVCAR-5 ovarian. Besides, the growth with OVCAR-4 ovarian was 84.3%; with SK-OV-3 ovarian, 104%; in the assay on IGROV1 ovarian, 105%; in the assay with OVCAR-3 ovarian, 95.6%; in the assay with HS 578T breast, 104%; with NCI/ADR-RES ovarian, 89.9%.
Turning to `Cc1ccc(C(=O)c2ccc(CC(=O)N=Nc3c(O)[nH]c4ccc(Br)cc34)n2C)cc1`, the growth in the assay with SK-MEL-2 melanoma was 91.3%; in the assay with SN12C renal, 85.2%; with UO-31 renal it was 64.7%; in the assay on TK-10 renal it was 131%; in the assay on ACHN renal it was 88.9%; with CAKI-1 renal it was 79.7%. For the same compound, the growth in the assay on A498 renal is 89.3%; in the assay on CCRF-CEM leukemia it was 95.4%; in the assay on MOLT-4 leukemia, 86%; in the assay on SR leukemia, 101%; in the assay with RPMI-8226 leukemia it was 92.7%; in the assay with OVCAR-8 ovarian, 94.9%. In addition, the growth in the assay on OVCAR-5 ovarian is 91.7%; with OVCAR-4 ovarian, 97.6%; with SK-OV-3 ovarian, 91.3%; with IGROV1 ovarian, 77.5%; in the assay on OVCAR-3 ovarian, 105%; in the assay on HS 578T breast, 99.6%. In the assay on NCI/ADR-RES ovarian, the growth was 87.7%.
As to `COc1cc(C2C(C(=O)OCc3ccccc3)=C(C)NC(C)=C2C(=O)OCc2ccccc2)cc(OC)c1OC`, the growth is -6.43% (active) in the assay with SK-MEL-2 melanoma; 29.1% in the assay with SN12C renal; 18.5% in the assay on UO-31 renal; 34.8% with TK-10 renal; 16.2% in the assay with ACHN renal; 26.2% in the assay on CAKI-1 renal. For the same compound, the growth with A498 renal was 36.8%; in the assay on CCRF-CEM leukemia, 11.3%; with MOLT-4 leukemia, -9.95% (active); in the assay on SR leukemia it was 4.89% (active); in the assay on RPMI-8226 leukemia it was -0.546% (active); in the assay with OVCAR-8 ovarian, 34%. In addition, the growth in the assay with OVCAR-5 ovarian is 68.5%; with OVCAR-4 ovarian, 37.6%; with SK-OV-3 ovarian it was 27.5%; with IGROV1 ovarian, 38.7%; in the assay on OVCAR-3 ovarian it was 35.7%; in the assay on HS 578T breast, 46.4%. Further, the growth in the assay with NCI/ADR-RES ovarian was 26.1%.
Take `CCOc1ccc(-n2nc(C(=O)NCc3ccccc3OC)nc2-c2cc(OC)c(OC)c(OC)c2)cc1`: the growth with SK-MEL-2 melanoma is 41.5%; in the assay with SN12C renal it was 39.7%; in the assay with UO-31 renal it was -2.66% (active); in the assay on TK-10 renal, 46.5%; with ACHN renal it was 19.6%; in the assay with CAKI-1 renal, 25.9%. Besides, the growth with A498 renal is 30%; in the assay with CCRF-CEM leukemia, 39.7%; with MOLT-4 leukemia it was 0.381% (active); in the assay with SR leukemia, 35.9%; in the assay with RPMI-8226 leukemia it was 26.9%; with OVCAR-8 ovarian, 43.7%. Moreover, the growth was 74.2% with OVCAR-5 ovarian; 23.4% with OVCAR-4 ovarian; 67.1% with SK-OV-3 ovarian; 43.7% in the assay with IGROV1 ovarian; 49.4% in the assay with OVCAR-3 ovarian; 55.1% with HS 578T breast. Moreover, the growth in the assay with NCI/ADR-RES ovarian was 27.8%.
